From PubChem
Rows were chosen to be rich in hits. Some 4.8% of all compounds tested hit in one or more screens of this group.
SUMO Mot1 rescue = inhibitors of SUMOylation pathway: yeast Mot1-301 growth rescue; S. cerevisiae Mot1-301 growth rescue, ATP luminescence, 38.5C; percent above DMSO median, 100 means doubled; growth rescue, % at 18.8 µM; actives 1% (n = 320,000); AID 2716;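 active = every valid replicate shows activation above 250% relative to neutral control wells; inactive = the rest, any valid replicate at or below 250%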
HIF act = HIF pathway transcriptional activation | U2OS HRE-luciferase reporter, luminescence; normalized: DMSO 0%, desferrioxamine 100% | activation, % at 7.5 µM (by protocol) | actives 0.32% (n = 300,000);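 active = mean activation of at least 10% of the iron chelator positive control signal, with at least half of replicates also reaching 10%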
ALR inh = human ALR oxidase inhibition via reduced H2O2; P55789; purified ALR, DTT oxidation, H2O2 HRP-luminol luminescence; inhibition, % (test concentration not listed); actives 3.8% (n = 290,000); AID 485317;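 active = mean replicate inhibition above about 79%, with every replicate also reaching it, limit read from the data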
Target sequence (P55789 whole entry, looked up): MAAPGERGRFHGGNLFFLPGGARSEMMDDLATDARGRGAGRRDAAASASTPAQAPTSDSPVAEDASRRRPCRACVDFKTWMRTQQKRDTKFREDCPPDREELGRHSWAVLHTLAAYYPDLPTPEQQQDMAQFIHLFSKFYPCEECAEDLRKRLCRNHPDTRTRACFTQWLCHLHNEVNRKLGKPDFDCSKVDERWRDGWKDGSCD
AI-2 QS mod = Vibrio harveyi AI-2 quorum sensing modulation | Vibrio harveyi JMH597 AI-2 luminescence/OD600 ratio, 9 h; active compounds read low; strain lacks LuxN and CqsS sensors; 0 = neutral-control median | activity change, % at 7.5 µM | actives 0.4% (n = 300,000); in the data active = activity change below about -75%, passing the limit was not always enough;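 note: luminescence divided by OD600 gain over 9 h not by final OD600 alone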
Large screens that a line does not name were inactive.

CC(C)[C@H](NC(=O)c1ccco1)C(=O)OCC(=O)c1ccc2c(c1)NC(=O)CO2	ALR inh 100
CC(C)(C)C1=NN=C2c3ccccc3C(=O)C21 (stereo unspecified)	SUMO Mot1 rescue 675
CCC(C)NC(=S)Nc1ccccc1 (stereo unspecified)	none (no result: SUMO Mot1 rescue, ALR inh)
CCOc1ccc(N(CC(=O)Nc2ccc(C)c(F)c2)C2=NC3CS(=O)(=O)CC3S2)cc1 (stereo unspecified)	none
CC(=O)N1CCN=C1SCc1ccc(F)cc1	ALR inh 99
N#CC1=C(N)SC(N)=C(C#N)C1c1ccc([N+](=O)[O-])cc1	ALR inh 98
CCOc1ccc(N2CC(C(=O)Nc3nnc(CC)s3)CC2=O)cc1 (stereo unspecified)	none
CC(=O)NNC(=O)CSc1nnc(-c2ccccc2)c(-c2ccccc2)n1	ALR inh 83
Cc1ccc(-n2c(C)c(C)c3c(NCCO)ncnc32)cc1	none (no result: ALR inh)
Cc1cc(C)c(S(=O)(=O)NC2CC(C)(C)NC(C)(C)C2)cc1C	none (no result: AI-2 QS mod)
O=C(Cn1c(Cc2ccccc2)nc2ccccc21)NCc1ccc2c(c1)OCO2	HIF act 137
CCOc1ccccc1OCC(=O)Nc1ccc2[nH]c(=O)[nH]c2c1	none (no result: HIF act, ALR inh, AI-2 QS mod)
CN(C)c1ccc(N=Nc2cccc3ccoc23)cc1	ALR inh 86
Cc1ccc(/C(O)=C2/C(=O)C(=O)N(CC(=O)O)C2c2ccc([N+](=O)[O-])cc2)cc1 (stereo unspecified)	none (no result: AI-2 QS mod)
Cc1ccc(OCC(=O)NCc2n[nH]c(=O)c3ccccc23)cc1	none
CCC(C)Sc1cccc(-c2nc3ccc(C)cn3c2NC2CCCCC2)c1 (stereo unspecified)	SUMO Mot1 rescue 340.7
COc1ccc(COC(=O)Nc2cc3c(C(F)(F)F)nn(C)c3s2)cc1	AI-2 QS mod -77.1 (no result: SUMO Mot1 rescue)
CN(CCOc1ccccc1)C(=O)C1CCC(=O)N(CCc2ccc(Cl)cc2)C1 (stereo unspecified)	none
CCOC(=O)Cc1c(C)nc2c(-c3cccc(Br)c3)cnn2c1C	none
Oc1ccc(/C=N/Nc2nccnc2Cl)c(O)c1	none
Cc1onc(-c2ccccc2)c1C(=O)NNC(=S)NC(=O)/C=C/c1ccccc1	ALR inh 76
COc1cccc2cc(C(=O)C3=C(O)C(=O)N(c4cc(C)on4)C3c3cccs3)oc12 (stereo unspecified)	ALR inh 97.7
Cc1cc(Cl)ccc1OCc1nc(-c2ccc(O)cc2)n[nH]1	ALR inh 98
N#CNC(=Nc1ccccc1F)SCc1ccc(C(=O)O)cc1	ALR inh 98.6
COc1cccc(C(=O)OCC(=O)NCC2CCCO2)c1 (stereo unspecified)	none (no result: HIF act, AI-2 QS mod)
CC(C)c1ccc(NC2CCCN(C(=O)c3cccnc3)C2)cc1 (stereo unspecified)	none
Cc1ccc(C(=O)NCC(=O)OC(C)C(=O)Nc2ccc(N(C)C)cc2)cc1C (stereo unspecified)	ALR inh 99.0
COc1ccc(N(C(=O)c2ccncc2)S(=O)(=O)c2ccc(OC)c(OC)c2)cc1	none
Cc1ccc(C2NC(=O)c3c(sc(C)c3C)N2)c(O)c1 (stereo unspecified)	ALR inh 92
O=C(Nc1nnc(C2CC2)o1)c1ccc(S(=O)(=O)N2CCCc3ccccc32)cc1	ALR inh 96
CN1CCN(CCCNC(=O)c2ccc(CSCc3cccc(Cl)c3)o2)CC1	none
S=c1nc(-c2ccccc2)n(Cc2cccnc2)c2c1CCCC2	ALR inh 94.2
Cc1ccccc1NC(=S)N/N=C/c1ccc(O)cc1O	ALR inh 98.6
COc1cccc(/C=N/Nc2cc(-n3nc(C)cc3-c3ccccc3)ncn2)c1O	HIF act 52
COC(=O)c1ccc(OC(=O)C2CSC3(C)CCC(=O)N23)cc1 (stereo unspecified)	none
Cc1csc(NC(=O)CSc2sc3c(O)cc(=O)[nH]c3c2C#N)n1	ALR inh 99
Cc1cc(NC(=O)CSc2nccn2-c2ccc(Cl)cc2)no1	ALR inh 99
Cc1ccc(C2=CSC3=NNC4(CCCCC4)NN23)cc1	ALR inh 100 (no result: SUMO Mot1 rescue)
CC(=O)NC(=S)Nc1ccccc1F	none
Cc1ccc(S(=O)(=O)NNC(=O)C(=O)NNc2ccccn2)cc1	ALR inh 95
Cn1c(=O)c2c(nc3n2CC(O)CN3c2ccc(O)cc2)n(C)c1=O (stereo unspecified)	ALR inh 99
CN(C)c1ccc(CNC(=O)c2cc(S(=O)(=O)N3CCOCC3)cn2C)cc1	ALR inh 98
COc1ccc(-c2nc(CS(=O)CC(=O)NC3CCCC3)c(C)o2)cc1 (stereo unspecified)	ALR inh 98
Cc1ccc(S(=O)(=O)N2CCCC(C(=O)NCC3CCCO3)C2)cc1 (stereo unspecified)	none
Cc1ccc(CNC(=O)Nc2ccc3c(c2)N(C)C(=O)CS3)cc1	AI-2 QS mod -78
O=C(NNc1cc(Br)c(O)c(Br)c1)c1ccccc1	ALR inh 99
CCc1ccc(OCC(=O)N(CC)CC)cc1	none
CC(C)c1ccc(CN2C(=O)NC3(CCCCCC3)C2=O)cc1	none
Nc1c(-c2ccccc2)c(CSc2nc3ccccc3[nH]2)nn1-c1cccc(Cl)c1	ALR inh 91
COc1ccc(-c2nc(CS(=O)CC(=O)NCC3CCCO3)c(C)o2)cc1 (stereo unspecified)	ALR inh 98
COc1cc(CNC(=O)c2ccc3oc(C(C)C)nc3c2)cc(OC)c1	none
Cc1ccc(S(=O)(=O)N(C)C)cc1NC(=O)COC(=O)CNC(=O)c1cccs1	none
O=C(N/N=C/c1cc(Br)c(O)c(Br)c1)c1cccnc1	none
CCOC(=O)N/N=C/c1ccc(OC)c(O)c1	ALR inh 94
Cc1ccc(S(=O)(=O)N2CCN(C(=O)CC(C)n3cncn3)CC2)cc1C (stereo unspecified)	none
COc1ccc(OCC(=O)Nc2ncc3c(n2)CC(C)(C)CC3=O)cc1	none
CC(C)NC(=O)CSc1c2c(nc3ccccc13)CCCC2	ALR inh 76
COc1ccc(NC(=S)NNC(=O)c2ccco2)c(OC)c1	ALR inh 77.1
CC1CC1C(=O)OCC(=O)Nc1ccc(S(=O)(=O)N2CCOCC2)cc1 (stereo unspecified)	none (no result: HIF act, AI-2 QS mod)
COC(=O)[C@]1(Cc2ccccc2)N[C@H](c2ccc(-c3cc(C(C)=O)cs3)cc2)[C@@H]2C(=O)N(C)C(=O)[C@@H]21	none
CCN1C(=O)N(S(=O)(=O)C(F)(F)F)[C@@H](c2ccccc2)C(C(=O)OC)=C1C	none
COc1cc(C(=O)OCCc2cc3ccccc3c(=O)o2)cc(OC)c1OC	none (no result: HIF act, AI-2 QS mod)
COCCn1c(SCC(=O)Nc2ccc3c(c2)OCCO3)nc2c(c1=O)SC(C)C2 (stereo unspecified)	ALR inh 99 (no result: HIF act, AI-2 QS mod)
CCC(c1nnnn1Cc1ccc2c(c1)OCO2)N1CCN(c2ccc(OC)cc2)CC1 (stereo unspecified)	ALR inh 88
